According to PubChem BioAssay AID504452 (The Scripps Research Institute Molecular Screening Center, 2011):
The source made the active and inactive calls. Rule as the data show it: active = activation above about 85%; inactive = the rest.

These compounds were tested against Peroxisome proliferator-activated receptor gamma (Homo sapiens) (UniProt P37231) (assay: partial agonism at human PPARgamma receptor – cell-based, luciferase reporter, luminescence, primary screen (AID 504452;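 also: Cos-1 cells carrying PPARgamma and a response element luciferase reporter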)). Details: cell-based PPARg luciferase reporter, at 5 µM, stronger effect = higher value; activation (% of full agonist control): measured here: relative to full agonist control.
Peroxisome proliferator-activated receptor gamma (Homo sapiens), sequence (P37231 whole entry, looked up): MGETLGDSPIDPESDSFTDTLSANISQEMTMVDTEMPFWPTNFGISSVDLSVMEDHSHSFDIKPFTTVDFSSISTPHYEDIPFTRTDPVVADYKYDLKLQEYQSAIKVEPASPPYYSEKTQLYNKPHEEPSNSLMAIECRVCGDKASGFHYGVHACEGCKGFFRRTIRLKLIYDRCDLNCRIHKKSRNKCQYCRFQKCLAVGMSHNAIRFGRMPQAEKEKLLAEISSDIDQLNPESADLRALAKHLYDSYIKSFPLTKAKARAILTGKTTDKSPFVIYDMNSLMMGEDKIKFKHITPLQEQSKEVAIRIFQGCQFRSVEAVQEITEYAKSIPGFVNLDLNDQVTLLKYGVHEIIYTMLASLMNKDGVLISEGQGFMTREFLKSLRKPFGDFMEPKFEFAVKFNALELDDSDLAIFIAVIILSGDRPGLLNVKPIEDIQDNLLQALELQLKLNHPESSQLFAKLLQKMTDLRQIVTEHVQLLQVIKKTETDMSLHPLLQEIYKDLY
With `O=C1CC(N2CCN(Cc3ccc4c(c3)OCO4)CC2)C(=O)N1Cc1ccc(N2CCCC2=O)cc1` (stereo not given) the activation (% of partial agonist control) was 91.6% (active) and the activation (% of full agonist control) was 41.4%.
In the case of `CC(Oc1ccc(F)cc1)C(=O)Nc1cc(S(=O)(=O)N2CCCCC2)ccc1N1CCOCC1` (stereo not given), the activation (% of partial agonist control) is reported as 68.8% (inactive) and the activation (% of full agonist control) is reported as 31.1%.
In the case of `Cc1cc(N2C(=O)C(=O)/C(=C(/O)c3ccc(F)cc3)C2c2ccc(F)cc2)no1` (stereo not given), the activation (% of partial agonist control) is reported as 70.3% (inactive) and the activation (% of full agonist control) is reported as 31.8%.
In the case of `O=C(CC1C(=O)Nc2ccccc2N1CC(=O)N1CCCC1)Nc1ccc(Br)cc1` (stereo not given), the activation (% of partial agonist control) is reported as 81.9% (inactive) and the activation (% of full agonist control) is reported as 37%.
For `Cc1ccc(S(=O)(=O)Nc2ccccc2F)cc1C(=O)N1CCN(c2ccccc2O)CC1`, the activation (% of partial agonist control) was 73% (inactive) and the activation (% of full agonist control) was 33%.
